Assay [1] deals with Albumin (Bos taurus) (UniProt P02769). Put plainly: bovine serum albumin binders on microarray, profiling panel, artefact control for SMM control protein annotation, biochemical, small-molecule microarray, Alexa647 label, 635/667 nm fluorescence (AID 1118).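 Also: score merges 667 nm emission intensity and signal-to-noise per printed compound spot.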 Conditions: BSA-A647 binding, fluorescence 635 nm, higher = more signal.
Assay [2] is described as follows: small-molecule microarray binders of probe aXIP, primary screen, biochemical, NeuroSMM set, 635/667 nm fluorescence (AID 1119).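 Also: probe is the protein aXip251-270 applied at 1 µg/mL to compound-printed slides; binding of probe to printed compounds measured as 667 nm fluorescence plus signal to noise.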 Conditions: higher = more signal, called active from +8 up or from −8 down.
The nature of assay [3]: small-molecule binders of probe aNOTCH3, primary screen, biochemical, small-molecule microarray, 635/667 nm fluorescence (AID 1120).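 Also: probe is a biotin-tagged antibody raised against NOTCH3 rather than NOTCH3 protein; score merges spot fluorescence near 667 nm with spot signal to noise.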 The note with it: higher = more signal.
Assay [4] is described as follows: small-molecule binders of probe aNOTCH2, primary screen, biochemical, small-molecule microarray, 635/667 nm fluorescence (AID 1121).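 Also: score merges feature fluorescence read at 667 nm with its signal to noise.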 Conditions: higher = more signal.
Assay [5] has as its target Carbonic anhydrase 2 (Homo sapiens) (UniProt P00918). Put plainly: CAII small-molecule binders, profiling panel, biochemical, small-molecule microarray, Alexa647-labelled CAII (AID 1122). The note with it: CAII-A647 binding fluorescence, higher = more signal.
Assay [6] is described as follows: COS7 lysate on small-molecule microarray, probe aHis, 635 nm (AID 1123).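 Also: z-score combines 667nm fluorescence intensity with signal-to-noise per printed compound spot.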 Conditions: COS7 cell lysate, fluorescence, higher = more signal.
Assay [7] is described as follows: compound binding in COS7 lysate, probe aLAP1, primary screen, cell lysate, small-molecule microarray (AID 1124).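 Also: lysate comes from COS7 cells expressing LAP1 and is applied at 0.3 µg/mL; score merges spot fluorescence near 667 nm with signal-to-noise over triplicate slides.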 The note with it: probe aLAP1, fluorescence, higher = more signal.
Assay [8] has as its system Sam68 (KHDRBS1). Put plainly: Sam68 small-molecule binders, primary screen, biochemical, small-molecule microarray, 635 nm fluorescence (AID 1125).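 Also: score merges 667 nm channel intensity with signal to noise over triplicate slides.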 The note with it: small-molecule microarray binding, higher = more signal.
For assay [9], the system named is Chordin-like protein 2 (CHRDL2). Put plainly: CHRDL2 small-molecule binders, primary screen, biochemical, small-molecule microarray, 635 nm fluorescence (AID 1126).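 Also: printed compound slides probed with Chrdl2 protein at 4 µg/mL for 1 h at 4 C; score merges 667 nm emission intensity with signal to noise over three replicate slides.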 The note with it: small-molecule microarray binding, fluorescence 635 nm; higher = more signal.
In assay [10] the target is Concanavalin-A (Canavalia ensiformis) (UniProt P02866). Put plainly: ConA small-molecule binders, primary screen, artefact control for SMM control protein annotation, biochemical, small-molecule microarray, Alexa647 label, 635 nm (AID 1127).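 Also: z combines 667 nm emission intensity with signal-to-noise across three replicate slides.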 Conditions: ConA-A647 binding fluorescence, higher = more signal.
Chain of Concanavalin-A (Canavalia ensiformis) (P02866 whole entry, looked up): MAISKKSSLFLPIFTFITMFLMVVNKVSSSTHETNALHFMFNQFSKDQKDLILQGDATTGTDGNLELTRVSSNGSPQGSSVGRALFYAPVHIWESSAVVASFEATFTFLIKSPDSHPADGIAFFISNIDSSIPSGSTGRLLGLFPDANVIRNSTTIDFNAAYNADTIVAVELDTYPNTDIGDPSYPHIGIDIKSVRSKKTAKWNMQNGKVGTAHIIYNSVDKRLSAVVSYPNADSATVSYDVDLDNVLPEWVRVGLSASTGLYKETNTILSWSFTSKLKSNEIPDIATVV

Activity calls are given as the source filed them.

Chain of Albumin (Bos taurus) (P02769 whole entry, looked up): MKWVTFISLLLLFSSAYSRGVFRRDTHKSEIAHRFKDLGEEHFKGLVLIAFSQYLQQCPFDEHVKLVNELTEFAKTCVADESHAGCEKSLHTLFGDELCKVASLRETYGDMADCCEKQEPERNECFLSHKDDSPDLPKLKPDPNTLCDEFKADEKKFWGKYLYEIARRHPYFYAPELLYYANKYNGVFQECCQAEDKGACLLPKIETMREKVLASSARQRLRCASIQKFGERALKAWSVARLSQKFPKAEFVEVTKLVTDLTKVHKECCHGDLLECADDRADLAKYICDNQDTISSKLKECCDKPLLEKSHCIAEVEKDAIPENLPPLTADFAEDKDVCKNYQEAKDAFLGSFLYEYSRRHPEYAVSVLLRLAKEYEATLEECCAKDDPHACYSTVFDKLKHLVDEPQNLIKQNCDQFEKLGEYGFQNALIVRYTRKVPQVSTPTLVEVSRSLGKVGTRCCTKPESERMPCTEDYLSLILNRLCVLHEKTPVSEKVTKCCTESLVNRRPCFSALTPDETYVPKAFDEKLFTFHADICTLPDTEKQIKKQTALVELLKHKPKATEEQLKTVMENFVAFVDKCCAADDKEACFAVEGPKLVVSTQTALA

For `C=C(/C(=C/C[C@@H](OC(C)=O)c1ccccc1OCCO)c1cc(C(=O)OC)ccc1OC)C(C)C`, the composite z-score in [1] was 0.344; in assay [3] it was 0.217; in assay [4], -0.0548; in assay [5], 0.697; in assay [6], 0.335; in assay [7], -0.394. In addition, the composite z-score in [8] is 0.373; in assay [9], -0.134; in assay [10], 1.02. The composite Z-score in [2] is 0.231 (inactive).

As to `C=CC[C@@]12N=C(c3ccc(OCCCO)cc3)O[C@@H]1c1ccccc1N(Cc1ccccc1)C2=O`, the composite z-score in [1] was 0.0349; in assay [3], 0.405; in [4], 0.14; in assay [5] it was 0.463; in [6], 3.15; in assay [7], 0.532. Moreover, the composite z-score is 1.3 in [8], 1.43 in assay [9] and 1.02 in assay [10]. For the same compound, the composite Z-score in assay [2] was 0.407 (inactive).

Turning to `[N-]=[N+]=NCc1ccccc1[C@H]1OC(c2ccc(OCCCO)cc2)=N[C@@]1(Cc1ccccc1)C(=O)N1CCOCC1`, the composite z-score in [1] was 0.912; in [3], 0.754; in assay [4] it was 0.294; in [5], 0.55; in [6] it was 2.97; in assay [7], 0.204. The composite z-score is 1.3 in [8], -0.0573 in [9] and 1.14 in [10]. Moreover, in assay [2], the composite Z-score was 0.475 (inactive).

As to `COCCOC(=O)N1C(=O)[C@@]2(c3cc(C#CCCO)ccc31)[C@H](c1ccc(O)cc1)N1[C@H](c3ccccc3)[C@H](c3ccccc3)OC(=O)[C@H]1[C@@H]2C(=O)N1CCc2cc(OC)c(OC)cc2C1`, the composite z-score in assay [1] was -0.997; in assay [3] it was 0.341; in [4], 0.305; in assay [5], 0.345; in [6], 1.48; in [7], 1.07. For the same compound, the composite z-score in assay [8] was 1.32; in assay [9], 0.789; in [10] it was 1.06. Further, the composite Z-score in [2] is 0.454 (inactive).

For the compound `C=CCC(OC(C)=O)[C@@H]1[C@@H](N(Cc2cccc3ccccc23)C(=O)c2ccc(-c3ccccc3)cc2)c2cc(OCCCO)ccc2N1C(=O)c1ccc2ccccc2n1` (stereo not given in full), the composite z-score in assay [1] is 0.192; in [3], 0.119; in assay [4], -0.0639; in assay [5], 0.0528; in [6], 0.181; in assay [7] it was 0.649. In addition, the figures for the composite z-score in assay [8], in assay [9] and in assay [10] were 0.464, 0.41 and -0.288, respectively. For the same compound, in [2], the composite Z-score was -0.0401 (inactive).

For `NC(=O)N1C(=O)C2C(C1=O)C1C=C(CCCO)C2C(c2ccc(CN3CCCC3)cc2)N1Cc1cccc(OC(F)(F)F)c1` (stereo not given), the composite z-score was 0.0639 in [1]; 0.0142 in assay [3]; -0.0148 in [4]; 0.203 in assay [5]; 0.904 in assay [6]; 0.0715 in assay [7]. Also, the composite z-score in assay [8] was 0.64; in assay [9], 0.681; in assay [10], -0.171. For the same compound, the composite Z-score in [2] is 0.463 (inactive).

Consider `Cc1ccc(S(=O)(=O)N2[C@@H](c3ccccc3)C(C(=O)O)=CC[C@H]2c2ccc(C#N)cc2)cc1`, for which the composite z-score was 1.04 in [1]; -0.0647 in [3]; 0.0167 in assay [4]; 0.802 in assay [5]; 3.18 in assay [6]; 1.04 in [7]. The composite z-score was 1.21 in assay [8], -0.425 in assay [9] and 0.805 in assay [10]. The composite Z-score in [2] was 0.661 (inactive).

In the case of `COc1ccc(NN2C(C(O)c3ccc(OC)cc3)C=CC3C(=O)N(C4CCCCC4)C(=O)C32)cc1` (stereo not given), the composite z-score is 0.828 in [1]; 0.124 in assay [3]; -0.0037 in assay [4]; 0.405 in [5]; 1.1 in assay [6]; 0.0023 in assay [7]. Also, the composite z-score in [8] was 1.28; in [9], -0.138; in [10] it was 0.872. In assay [2], the composite Z-score was 0.297 (inactive).

On to `COc1ccc(CCNC(=O)[C@@]2(Sc3ccc(C)cc3)CC(=O)N(Cc3cc(C(F)(F)F)cc(C(F)(F)F)c3)[C@@H]2c2ccc(CO)cc2)cc1`, for which the composite z-score was -0.391 in [1]; -0.352 in [3]; 0.118 in [4]; 0.711 in assay [5]; 1.16 in assay [6]; 0.538 in [7]. Further, the composite z-score was -1.13 in assay [8], -2.73 in assay [9] and -3.06 in assay [10]. Besides, the composite Z-score in assay [2] is -0.669 (inactive).

For the compound `COC(=O)C(CC#Cc1ccc2c(c1)[C@]1(C(=O)N2)[C@H](c2ccc(O)cc2)N2[C@H](c3ccccc3)[C@H](c3ccccc3)OC(=O)[C@H]2[C@@H]1C(=O)N1CCc2cc(OC)c(OC)cc2C1)C(=O)OC`, the composite z-score is -0.1 in [1]; 0.0032 in [3]; -0.125 in [4]; 0.366 in assay [5]; 1.72 in assay [6]; 1.05 in assay [7]. For the same compound, the composite z-score in [8] was determined as 1.32; in assay [9], 0.64; in assay [10], 1.12. In [2], the composite Z-score is 0.33 (inactive).

For `CCCC[C@H]1OB(O)C[C@H]2C1=C(C)C[C@H]1C(=O)C=CC(=O)[C@H]12`, the composite z-score was -0.324 in assay [1]; 0.0159 in [3]; -0.106 in [4]; 0.011 in assay [5]; 0.423 in assay [6]; 0.121 in [7]. Further, the composite z-score was 1.04 in [8], 0.821 in assay [9] and 0.544 in [10]. For the same compound, the composite Z-score in assay [2] was -0.0764 (inactive).

For `C[N+](C)(C)CCCCCCNC(=O)[C@@H]1C[C@@H]2C(=O)N[C@@H](Cc3ccccc3)C(=O)N2[C@@H]1c1ccc(O)cc1`, the composite z-score was 0.454 in assay [1]; 0.325 in [3]; -0.126 in assay [4]; 0.524 in assay [5]; 0.955 in assay [6]; 0.385 in assay [7]. The results for the composite z-score in [8], in assay [9] and in assay [10] were 1.29, 1.39 and 1.12, respectively. For the same compound, in [2], the composite Z-score is 0.609 (inactive).

As for `O=C1OCCC=C[C@H]2OC34C=CCN(CCN5CCOCC5)C(=O)[C@H]3N(CCCO)C(=O)[C@@H]4C12` (stereo not given in full), the composite z-score in assay [1] is -0.444; in assay [3], -0.155; in assay [4], -0.171; in assay [5], 0.0003; in assay [6] it was 1.2; in assay [7], -0.0411. The composite z-score in assay [8] is -0.119; in assay [9] it was -0.794; in [10] it was -0.112. Moreover, the composite Z-score in assay [2] is 1.11 (inactive).

Consider `COCCCNC(=O)[C@@H]1c2ccccc2C(=O)N(C2CCCCC2)[C@H]1c1ccc(CO)cc1`, for which the composite z-score in assay [1] was -0.527; in [3], -0.27; in assay [4], -0.106; in [5] it was 0.471; in assay [6] it was 1.08; in [7], 0.0117. Further, the composite z-score is -0.724 in assay [8], -1.23 in assay [9] and -0.247 in assay [10]. Further, the composite Z-score in assay [2] was -1.17 (inactive).

Source of the values: PubChem BioAssay.
